Assay outcomes as filed in PubChem BioAssay.
Sampled rows, rich in hits. Any-hit rate of the full collection: about 3.9%.
CDK5 p35 inh: blocks human CDK5/p35 kinase activity | Recombinant CDK5/p35, ADP-Glo luminescence, 60 min | inhibition, % at 10 µM | hit rate 0.01% among 330,000 | AID 488839;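 active means highest replicate inhibition of at least 50% and at least 75% of replicates reaching 50%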
Target sequence (Q00535 whole entry, looked up): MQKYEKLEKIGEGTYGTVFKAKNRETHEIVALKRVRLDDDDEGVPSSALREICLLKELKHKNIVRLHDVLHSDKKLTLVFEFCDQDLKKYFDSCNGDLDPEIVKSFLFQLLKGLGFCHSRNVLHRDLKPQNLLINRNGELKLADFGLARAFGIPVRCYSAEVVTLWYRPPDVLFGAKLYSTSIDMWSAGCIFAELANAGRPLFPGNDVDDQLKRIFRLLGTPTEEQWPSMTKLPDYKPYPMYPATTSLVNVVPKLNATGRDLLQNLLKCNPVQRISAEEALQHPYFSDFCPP
Target sequence (Q15078 whole entry, looked up): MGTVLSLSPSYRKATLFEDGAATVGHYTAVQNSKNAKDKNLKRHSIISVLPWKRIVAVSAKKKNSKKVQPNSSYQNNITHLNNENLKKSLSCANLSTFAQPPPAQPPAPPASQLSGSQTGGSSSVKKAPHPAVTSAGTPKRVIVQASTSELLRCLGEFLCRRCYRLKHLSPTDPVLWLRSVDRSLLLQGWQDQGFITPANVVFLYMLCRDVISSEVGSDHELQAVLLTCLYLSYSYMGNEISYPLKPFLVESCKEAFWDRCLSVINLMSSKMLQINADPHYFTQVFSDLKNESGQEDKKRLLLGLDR
Glyco luc inh: N-linked glycosylation inhibition; reporter increase, % at 12.5 µM; hit rate 0.23% among 360,000; D54 ERlucT glycosylation luciferase reporter, 24 h; percent of 100 nM tunicamycin response;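 active means mean luciferase reporter signal, scaled so untreated is 0 and the glycosylation-blocking control 100, at or above a set limit in every replicate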;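 further: luciferase carries N-glycosylation sites so blocking glycosylation raises the light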
Casp6 inh: blocks human caspase-6 cleavage activity. P55212. hit rate 0.53% among 350,000. AID 686996. inhibition, % at 12.5 µM. purified caspase-6, Z-VEID-R110 cleavage fluorescence;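 active means mean inhibition across replicates at least about 35%, with every replicate also reaching that limit, limit read from the data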
ALR H2O2 inh: blocks human ALR sulfhydryl oxidase activity | inhibition, % (no concentration beside the values) | hit rate 3.8% among 290,000 | P55789 | purified ALR, DTT oxidation, H2O2 HRP-luminol luminescence;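 active means mean replicate inhibition above about 79%, with every replicate also reaching it, limit read from the data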
NSD2 HMT inh: inhibitors of human histone methyltransferase NSD2 | O96028 | NSD2 peptide methylation, AlphaScreen, 120 min | inhibition, % at 12.5 µM | hit rate 0.54% among 310,000; in the data active means inhibition above about 50%
SUMO Mot1 rescue: inhibitors of SUMOylation pathway: yeast Mot1-301 growth rescue | S. cerevisiae Mot1-301 growth rescue, ATP luminescence, 38.5C; percent above DMSO median, 100 means doubled | growth rescue, % at 18.8 µM | hit rate 1% among 320,000 | AID 2716;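 active means every valid replicate shows activation above 250% relative to neutral control wells; inactive means the rest, any valid replicate at or below 250%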
Numbers stand for hits.

How did O=C1[C@H]2[C@@H](c3ccc(F)cc3)N3C(=O)N(c4cccc(Br)c4)C(=O)[C@@]3(Cc3ccccc3)[C@H]2C(=O)N1C1CCCCC1 do in these assays?
CDK5 p35 inh: inactive; Glyco luc inh: 67.2; Casp6 inh: inactive; ALR H2O2 inh: inactive; SUMO Mot1 rescue: inactive

What do the screens show for `CCOC(=O)c1[nH]c2ccc(F)cc2c1NC(=O)CCN1CCSCC1`?
CDK5 p35 inh: inactive; Glyco luc inh: inactive; ALR H2O2 inh: inactive; NSD2 HMT inh: inactive; SUMO Mot1 rescue: inactive

Results for Cc1ccc(S(=O)(=O)Oc2ccc(/C=C(/NC(=O)c3ccccc3)C(=O)NCC(=O)O)cc2)cc1 ?
CDK5 p35 inh: inactive; Glyco luc inh: inactive; Casp6 inh: inactive; ALR H2O2 inh: inactive; NSD2 HMT inh: inactive; SUMO Mot1 rescue: inactive

How did COc1ccc(/C(C)=N/N2C(=O)c3ccccc3NC2c2ccc(O)c(OC)c2)cc1 (configuration not stated) do in these assays?
CDK5 p35 inh: inactive; Glyco luc inh: inactive; Casp6 inh: inactive; ALR H2O2 inh: 99; SUMO Mot1 rescue: inactive

Results for Cc1nc(-c2ccccc2)sc1C1(C)CC(c2c(Cl)cccc2Cl)=NO1 (configuration not stated) ?
CDK5 p35 inh: inactive; Glyco luc inh: inactive; Casp6 inh: inactive; SUMO Mot1 rescue: inactive

What do the screens show for `CCCCN(C(=O)CCC(=O)Nc1cc(C)on1)C(C(=O)NC(C)(C)C)c1ccccc1Cl` (configuration not stated)?
CDK5 p35 inh: inactive; Glyco luc inh: inactive; ALR H2O2 inh: inactive; NSD2 HMT inh: inactive; SUMO Mot1 rescue: inactive

Results for Fc1ccc(Nc2nc(N3CCOCC3)c3ccccc3n2)cc1 ?
CDK5 p35 inh: inactive; Glyco luc inh: inactive; ALR H2O2 inh: 93; NSD2 HMT inh: inactive; SUMO Mot1 rescue: inactive

Results for O=C(C[C@@H]1CC[C@H]2[C@@H](COC[C@@H](O)CN2S(=O)(=O)c2ccc(F)cc2)O1)NCc1ccc(Cl)c(Cl)c1 ?
Casp6 inh: inactive

How did Nc1nc(-c2ccc(-c3ccccc3)cc2)cs1 do in these assays?
CDK5 p35 inh: inactive; Glyco luc inh: inactive; Casp6 inh: inactive; ALR H2O2 inh: 99; NSD2 HMT inh: inactive; SUMO Mot1 rescue: inactive

What do the screens show for `Nc1cc(C(F)(F)F)ccc1Nc1ccccc1`?
CDK5 p35 inh: inactive; Glyco luc inh: inactive; ALR H2O2 inh: 97.6; NSD2 HMT inh: inactive; SUMO Mot1 rescue: inactive

What do the screens show for `O=C1O[C@@H](c2ccccc2)[C@@H](c2ccccc2)N2[C@@H](c3ccccc3OCCO)[C@]3(C(=O)Nc4ccccc43)[C@@H](C(=O)O)[C@H]12`?
Casp6 inh: 36

What do the screens show for `Cc1c(C(=O)c2ccc(Cl)cc2[N+](=O)[O-])c2ccccn2c1CCC#N`?
CDK5 p35 inh: inactive; Glyco luc inh: inactive; ALR H2O2 inh: 95; NSD2 HMT inh: inactive; SUMO Mot1 rescue: inactive

Results for COc1cc(OC)nc(-n2ncc(Br)c(Br)c2=O)n1 ?
CDK5 p35 inh: inactive; Glyco luc inh: inactive; Casp6 inh: inactive; ALR H2O2 inh: 92; NSD2 HMT inh: inactive; SUMO Mot1 rescue: inactive

What do the screens show for `COCC(=O)Nc1ccc2c(c1)[C@H]1C[C@@H](CC(=O)NCc3ccc(OC)cc3)O[C@@H](CO)[C@H]1O2`?
Casp6 inh: inactive

How did O=[N+]([O-])c1cc([N+](=O)[O-])c2cccnc2c1Oc1ccccc1O do in these assays?
CDK5 p35 inh: inactive; Glyco luc inh: inactive; Casp6 inh: 45.4; ALR H2O2 inh: inactive; NSD2 HMT inh: inactive; SUMO Mot1 rescue: inactive

What do the screens show for `COc1ccc(CNC(=O)C[C@@H]2CC[C@@H]3[C@H](COc4ccc(NC(=O)C5CC5)cc4C(=O)N3C)O2)cc1`?
Casp6 inh: inactive

What do the screens show for `O=C(C[C@@H]1C[C@H]2c3cc(NC(=O)NC4CCCC4)ccc3O[C@H]2[C@H](CO)O1)NCc1ccc2c(c1)OCO2`?
Casp6 inh: inactive

How did C[C@@H]1CN([C@@H](C)CO)C(=O)c2cc(N(C)C)ccc2O[C@@H](C)CCCCO[C@H]1CN(C)C(=O)C1CCCCC1 do in these assays?
Casp6 inh: inactive

What do the screens show for `O=C(Nc1ccccc1F)N[C@H]1CC[C@H](CCNC(=O)C2CCC2)O[C@@H]1CO`?
Casp6 inh: inactive

How did O=C(CCCN1C(=O)/C(=C\c2cccs2)SC1=S)Nc1cccc(C(=O)O)c1 do in these assays?
CDK5 p35 inh: inactive; Glyco luc inh: inactive; Casp6 inh: inactive; ALR H2O2 inh: inactive; NSD2 HMT inh: inactive; SUMO Mot1 rescue: inactive

How did Cc1ccccc1C([O-])=Nc1ccc[n+](-c2nc3ccccc3nc2NS(=O)(=O)c2ccccc2)c1 do in these assays?
ALR H2O2 inh: 89; NSD2 HMT inh: inactive; SUMO Mot1 rescue: inactive

Results for CCc1ccc(OCC(=O)NC(=S)Nc2ccc(C)cc2C)c(Br)c1 ?
CDK5 p35 inh: inactive; Glyco luc inh: inactive; ALR H2O2 inh: inactive; NSD2 HMT inh: inactive; SUMO Mot1 rescue: inactive
